{"source": "PubChem BioAssay (EPA / NIEHS)", "note": "Activity calls are given as the source filed them. How the source made its calls: active means hit-call score of the fitted dose curve at least 0.9, where 1 is the maximum; inactive means score below 0.9."}
{"read-out": "CD38, CD38 (gene 952)", "test": "BSK_SAg_CD38: BioMAP Diversity Plus: SAg Assay for CD38 Biomarker Activity (AID 2283087)", "settings": "primary human HUVEC with PBMC; actives raise or lower the signal", "method": "BSK_SAg is a cell-based, multiplexed-readout assay that uses umbilical vein endothelium and peripheral blood mononuclear cells, a human vascular primary cell co-culture, with measurements taken at 24 hours after chemical dosing in a 96-well plate.BSK_SAg_CD38 is one of 10 assay component(s) measured or calculated from the BSK_SAg assay. It is designed to make measurements of enzyme-linked immunosorbent assay, a form of binding reporter, as detected with fluorescence intensity signals by Enzyme-linked immunosorbent assay technology.Data from the assay component BSK_SAg_CD38 was analyzed into 1 assay endpoint. This assay endpoint, BSK_SAg_CD38, was analyzed with bidirectional fitting relative to DMSO as the negative control and baseline of activity. Using a type of binding reporter, gain or loss-of-signal activity can be used to understand changes in the signaling as they relate to the gene CD38. Furthermore, this assay endpoint can be referred to as a primary readout, because this assay has produced multiple assay endpoints where this one serves a signaling function. To generalize the intended target to other relatable targets, this assay endpoint is annotated to the cytokine intended target family, where the subfamily is other cytokine.\nThe levels of cell surface (or secreted, indicated by the prefix \"s\") biomarker endpoints were measured by ELISA. Overt cytotoxicity to cells in confluent adherent cultures (all systems other than the BT system) was assessed by measuring total protein levels using sulforhodamine B (SRB) staining in parallel cultures at the time of biomarker measurements, indicated as SRB endpoints. For proliferation assays for adherent cell types, individual cell types are cultured at sub-confluence and relative cell numbers quantified by SRB staining at time points optimized for each system (48 h: 3C and CASM3C systems; 72 h: BT and HDF3CGF systems; 96 h: SAg system). SRB was performed by staining cells with 0.1% SRB after fixation with 10% TCA and reading wells at 560 nm.Viability and proliferation of PBMC (T cells) was quantified by Alamar Blue reduction for the SAg and BT systems. For PBMC viability (referred to as PBMC Cytotoxicity within the assay endpoint names), cells were plated (75,000/well in a 96-well plate) and then chemical samples added for 1 h before addition of activators, SEB and TSST-1 (20 ng/mL final concentration each). Cells were incubated for 90 h. Then, Alamar Blue (20 uL/well) (Invitrogen, Cat DAL1100) was added for 6 h, and the plates were read with a fluorescence microplate reader at 546/580 nm (excitation/emission). For PBMC proliferation, cells were plated and activated as above but incubated for only 16 h prior to addition of Alamar Blue. Plates were read after 6 h."}
{"smiles": "NC(=O)Cn1c(=O)cc(CCN2CCN(c3nccc4sccc34)CC2)c2ccc(F)cc21", "outcome": "inactive"}
{"smiles": "CN[C@H]1CC[C@@H](c2ccc(Cl)c(Cl)c2)c2ccc(S(N)(=O)=O)cc21", "AC50": "27.7 µM (active)"}
{"smiles": "CN1CCN(Cc2cc(-c3ccc4[nH]c(=O)oc4c3)co2)[C@@H](c2ccc(F)cc2)C1", "AC50": "31.5 µM (active)"}
{"smiles": "Cc1oc(-c2ccccc2)nc1CCOc1cccc2c1ccn2CCC(=O)O", "outcome": "inactive"}
{"smiles": "Cc1cc(NC(=O)C(=O)O)cc(C)c1Oc1ccc(O)c2c1CCC2", "outcome": "inactive"}
{"smiles": "Nc1ccc2c(c1)C(=O)c1ccccc1C2=O", "outcome": "inactive"}
{"smiles": "O=[N+]([O-])C(CO)(CO)CO", "outcome": "inactive"}
{"smiles": "CCCCOC(=O)CCCCCCCCC(=O)OCCCC", "outcome": "inactive"}
{"smiles": "O=c1c(O)c(-c2ccc(O)c(O)c2)oc2cc(O)cc(O)c12", "AC50": "29.9 µM (active)"}
{"smiles": "O=c1[nH]cc(F)c(=O)[nH]1", "outcome": "inactive"}
{"smiles": "CC1(C)NC(=O)NC1=O", "outcome": "inactive"}
{"smiles": "Cc1ccc2ncccc2c1", "outcome": "inactive"}
{"smiles": "CCCCCCCCCCCCCCCC", "outcome": "inactive"}
{"smiles": "CCCCC(CC)COC(=O)CC(C(=O)OCC(CC)CCCC)S(=O)(=O)O", "note": "(stereo not given)", "AC50": "35.3 µM (active)"}
{"smiles": "COc1cc(C=O)ccc1O", "outcome": "inactive"}
{"smiles": "COCCOCCOC", "outcome": "inactive"}
{"smiles": "C=CCc1ccc(O)c(OC)c1", "outcome": "inactive"}
{"smiles": "COc1ccc(S(=O)(=O)N2C(=O)[C@@](c3ccccc3OC)(N3C[C@H](O)C[C@H]3C(=O)N(C)C)c3cc(Cl)ccc32)c(OC)c1", "outcome": "inactive"}
{"smiles": "CNCc1cc(F)ccc1Oc1ccc(Cl)c(Cl)c1", "AC50": "28.5 µM (active)"}
{"smiles": "O=C(OCCCCCOC(=O)c1ccccc1)c1ccccc1", "outcome": "inactive"}
{"smiles": "CCCc1cc(=O)[nH]c(=S)[nH]1", "outcome": "inactive"}
{"smiles": "CCc1c(C(=O)NN2CCCCC2)nn(-c2ccc(Cl)cc2Cl)c1-c1ccc(Br)cc1", "AC50": "11.5 µM (active)"}
{"smiles": "CCCCN(CCCC)CCCC", "outcome": "inactive"}
{"smiles": "CC(C)(C)c1cc(O)c(C(C)(C)C)cc1O", "outcome": "inactive"}
{"smiles": "O=C(O)CCCCC(=O)O", "outcome": "inactive"}
{"smiles": "CCCCCCOCCO", "outcome": "inactive"}
{"smiles": "CC(=O)OC/C=C(\\C)CCC=C(C)C", "outcome": "inactive"}
{"smiles": "c1cc(-c2ccncc2)ccn1", "outcome": "inactive"}
{"smiles": "CCCCCCCC=O", "outcome": "inactive"}
{"smiles": "C[C@]12C=CC(=O)C=C1CC[C@@H]1[C@@H]2C(=O)C[C@@]2(C)[C@H]1CC[C@]2(O)C(=O)CO", "outcome": "inactive"}
{"smiles": "CCCCCCCCCCCC(=O)OC", "outcome": "inactive"}
{"smiles": "Cc1ccc(C(C)C)c(O)c1", "outcome": "inactive"}
{"smiles": "CC1(C)CC(N=C=O)CC(C)(CN=C=O)C1", "note": "(stereo not given)", "outcome": "inactive"}
{"smiles": "O=C(N[C@@H](Cc1ccccc1)[C@@H](O)C(=O)N1C[C@@H](O)[C@@H](O)C1)c1cc2cc(Cl)ccc2[nH]1", "outcome": "inactive"}
{"smiles": "CCCCCCCCCCCCCO", "AC50": "31.1 µM (active)"}
{"smiles": "Cc1c(C(=O)O)c(O)cc2c1C(=O)c1c(O)c([C@@H]3O[C@H](CO)[C@@H](O)[C@H](O)[C@H]3O)c(O)c(O)c1C2=O", "outcome": "inactive"}
{"smiles": "Cc1nc(C)nc(N2C[C@@H](C)N(c3ccnc([C@@H](C)O)n3)[C@@H](C)C2)n1", "outcome": "inactive"}
{"smiles": "COc1ccc2c(c1)c(CC(=O)O)c(C)n2C(=O)c1ccc(Cl)cc1", "outcome": "inactive"}
{"smiles": "CCCCCCCCCCO", "outcome": "inactive"}
{"smiles": "Cc1ccc(C)c(O)c1C", "outcome": "inactive"}
